Reference: the supplement of paper PMC11732987, “Enantioselective OTUD7B fragment discovery through chemoproteomics screening and high-throughput optimisation” (Communications Chemistry, 2025)

Experiments:
Test in all cases: log2 ratio of Biotin-Ahx-Ub-VS probe labelling (fragment/DMSO); higher = less target engagement (more negative = stronger competition), active = hit call of the paper (q ≤ 0.05, log2 ratio ≤ -1)
Conditions in all cases: compound concentration: 200 uM; treatment time: 3 h
[1] = molecular target: T1, OTUD6B (UniProt Q8N6M0)
T1 sequence (whole entry): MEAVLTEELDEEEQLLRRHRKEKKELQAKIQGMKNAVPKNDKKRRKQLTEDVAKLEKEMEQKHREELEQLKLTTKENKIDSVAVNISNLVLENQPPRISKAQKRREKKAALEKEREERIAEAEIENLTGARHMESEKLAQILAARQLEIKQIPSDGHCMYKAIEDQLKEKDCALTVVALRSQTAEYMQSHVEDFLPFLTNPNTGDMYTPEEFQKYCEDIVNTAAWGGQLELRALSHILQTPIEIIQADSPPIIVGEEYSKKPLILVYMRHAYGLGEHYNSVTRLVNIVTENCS
In short: (§1)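 HEK293T lysate (495 µg per sample, in Tris/CHAPS/IGEPAL buffer with protease inhibitors) was exposed in triplicate for 3 h to fragment at 200 µM or to vehicle, then to Biotin-Ahx-Ub-VS at 0.5 µM final for 1 h. Labelled DUBs were enriched on NeutrAvidin, digested with LysC and trypsin, and analysed by diaPASEF LC-MS/MS. Spectronaut label-free quantities were normalised to the global median, and values are average log2 ratios of fragment over vehicle from an unpaired t-test. Only proteins with ≥2 unique peptides were used.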

[2] = molecular target: T2, OTUD7B (UniProt Q6GQQ9)
T2 sequence (whole entry): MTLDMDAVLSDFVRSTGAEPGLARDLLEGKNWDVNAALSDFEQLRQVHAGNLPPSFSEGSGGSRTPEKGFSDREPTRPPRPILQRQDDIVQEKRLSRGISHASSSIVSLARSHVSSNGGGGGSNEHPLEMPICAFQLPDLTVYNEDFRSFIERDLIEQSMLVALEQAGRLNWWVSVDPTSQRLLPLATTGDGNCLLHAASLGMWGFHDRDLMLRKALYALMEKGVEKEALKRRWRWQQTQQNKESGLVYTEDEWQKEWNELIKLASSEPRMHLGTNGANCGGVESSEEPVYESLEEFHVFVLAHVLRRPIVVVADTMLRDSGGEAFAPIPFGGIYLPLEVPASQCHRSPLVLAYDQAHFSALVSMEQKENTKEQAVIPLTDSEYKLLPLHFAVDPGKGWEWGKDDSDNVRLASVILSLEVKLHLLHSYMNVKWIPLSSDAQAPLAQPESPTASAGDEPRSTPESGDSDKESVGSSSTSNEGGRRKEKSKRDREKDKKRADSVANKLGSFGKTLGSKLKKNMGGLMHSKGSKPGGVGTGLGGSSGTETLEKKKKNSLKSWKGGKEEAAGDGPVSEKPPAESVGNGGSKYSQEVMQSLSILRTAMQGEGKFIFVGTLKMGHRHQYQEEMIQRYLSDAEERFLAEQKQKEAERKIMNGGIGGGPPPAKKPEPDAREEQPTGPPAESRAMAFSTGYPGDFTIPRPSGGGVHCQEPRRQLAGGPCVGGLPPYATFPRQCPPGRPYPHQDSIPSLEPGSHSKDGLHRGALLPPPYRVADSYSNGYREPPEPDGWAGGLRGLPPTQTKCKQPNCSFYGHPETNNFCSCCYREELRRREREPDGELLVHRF
In short: as §1

[3] = molecular target: PRPF8 (UniProt Q6P2Q9)
In short: as §1

[4] = molecular target: T3, PSMD7 (UniProt P51665)
T3 sequence (whole entry): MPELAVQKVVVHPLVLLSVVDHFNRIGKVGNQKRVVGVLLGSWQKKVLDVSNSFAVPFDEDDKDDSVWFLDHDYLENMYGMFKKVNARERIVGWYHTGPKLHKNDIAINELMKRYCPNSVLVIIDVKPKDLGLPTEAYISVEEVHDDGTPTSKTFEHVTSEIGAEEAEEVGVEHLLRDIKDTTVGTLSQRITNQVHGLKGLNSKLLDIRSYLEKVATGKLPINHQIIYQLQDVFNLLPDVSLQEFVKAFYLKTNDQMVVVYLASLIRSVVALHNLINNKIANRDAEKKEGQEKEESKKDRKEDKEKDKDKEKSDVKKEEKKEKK
In short: as §1

[5] = molecular target: UCHL1 (UniProt P09936)
UCHL1, sequence (P09936 whole entry, looked up): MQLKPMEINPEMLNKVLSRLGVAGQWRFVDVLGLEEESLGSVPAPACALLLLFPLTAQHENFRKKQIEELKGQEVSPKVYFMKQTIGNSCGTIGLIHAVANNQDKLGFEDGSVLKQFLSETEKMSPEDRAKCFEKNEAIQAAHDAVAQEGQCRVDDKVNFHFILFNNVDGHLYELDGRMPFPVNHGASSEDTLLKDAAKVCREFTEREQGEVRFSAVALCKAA
In short: as §1

[6] = molecular target: T4, UCHL3 (UniProt P15374)
T4 sequence (whole entry): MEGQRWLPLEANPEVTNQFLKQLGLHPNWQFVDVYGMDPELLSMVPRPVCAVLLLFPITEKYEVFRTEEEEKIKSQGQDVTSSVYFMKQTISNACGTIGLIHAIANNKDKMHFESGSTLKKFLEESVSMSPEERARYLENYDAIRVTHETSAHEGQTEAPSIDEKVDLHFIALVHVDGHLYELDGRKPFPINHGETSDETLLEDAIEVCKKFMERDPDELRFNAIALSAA
In short: as §1

[7] = molecular target: T5, UCHL5 (UniProt Q9Y5K5)
T5 sequence (whole entry): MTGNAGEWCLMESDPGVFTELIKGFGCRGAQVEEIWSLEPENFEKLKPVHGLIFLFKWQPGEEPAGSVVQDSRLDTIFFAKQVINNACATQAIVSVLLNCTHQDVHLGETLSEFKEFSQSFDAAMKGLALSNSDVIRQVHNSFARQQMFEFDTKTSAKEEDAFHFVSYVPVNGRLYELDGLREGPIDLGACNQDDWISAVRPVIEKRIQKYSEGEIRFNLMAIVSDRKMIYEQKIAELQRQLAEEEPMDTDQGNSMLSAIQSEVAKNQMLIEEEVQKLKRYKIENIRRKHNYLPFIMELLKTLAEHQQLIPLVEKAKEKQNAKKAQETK
In short: as §1

[8] = molecular target: USP10 (UniProt Q14694)
USP10, sequence (Q14694 whole entry): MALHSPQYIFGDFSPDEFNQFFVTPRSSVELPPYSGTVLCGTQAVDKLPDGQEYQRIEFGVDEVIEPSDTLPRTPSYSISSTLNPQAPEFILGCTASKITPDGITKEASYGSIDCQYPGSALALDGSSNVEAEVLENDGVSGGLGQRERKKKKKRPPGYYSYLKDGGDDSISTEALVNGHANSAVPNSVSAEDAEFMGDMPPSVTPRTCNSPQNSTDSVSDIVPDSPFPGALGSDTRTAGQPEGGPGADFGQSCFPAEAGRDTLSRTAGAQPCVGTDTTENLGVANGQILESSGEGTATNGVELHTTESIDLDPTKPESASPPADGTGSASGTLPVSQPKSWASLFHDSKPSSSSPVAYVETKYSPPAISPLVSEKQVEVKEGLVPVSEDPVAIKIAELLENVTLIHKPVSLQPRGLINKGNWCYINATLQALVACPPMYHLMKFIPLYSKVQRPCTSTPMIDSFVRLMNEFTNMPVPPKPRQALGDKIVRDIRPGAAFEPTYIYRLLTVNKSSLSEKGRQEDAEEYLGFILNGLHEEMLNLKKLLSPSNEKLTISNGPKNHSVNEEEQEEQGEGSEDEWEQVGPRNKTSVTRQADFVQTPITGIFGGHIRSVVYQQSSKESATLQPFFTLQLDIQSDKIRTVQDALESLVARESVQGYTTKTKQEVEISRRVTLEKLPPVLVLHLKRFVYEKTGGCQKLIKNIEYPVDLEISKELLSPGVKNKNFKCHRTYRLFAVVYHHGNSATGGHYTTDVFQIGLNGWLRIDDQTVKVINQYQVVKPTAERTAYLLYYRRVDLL
In short: as §1

[9] = molecular target: T6, USP15 (UniProt Q9Y4E8)
T6 sequence (whole entry): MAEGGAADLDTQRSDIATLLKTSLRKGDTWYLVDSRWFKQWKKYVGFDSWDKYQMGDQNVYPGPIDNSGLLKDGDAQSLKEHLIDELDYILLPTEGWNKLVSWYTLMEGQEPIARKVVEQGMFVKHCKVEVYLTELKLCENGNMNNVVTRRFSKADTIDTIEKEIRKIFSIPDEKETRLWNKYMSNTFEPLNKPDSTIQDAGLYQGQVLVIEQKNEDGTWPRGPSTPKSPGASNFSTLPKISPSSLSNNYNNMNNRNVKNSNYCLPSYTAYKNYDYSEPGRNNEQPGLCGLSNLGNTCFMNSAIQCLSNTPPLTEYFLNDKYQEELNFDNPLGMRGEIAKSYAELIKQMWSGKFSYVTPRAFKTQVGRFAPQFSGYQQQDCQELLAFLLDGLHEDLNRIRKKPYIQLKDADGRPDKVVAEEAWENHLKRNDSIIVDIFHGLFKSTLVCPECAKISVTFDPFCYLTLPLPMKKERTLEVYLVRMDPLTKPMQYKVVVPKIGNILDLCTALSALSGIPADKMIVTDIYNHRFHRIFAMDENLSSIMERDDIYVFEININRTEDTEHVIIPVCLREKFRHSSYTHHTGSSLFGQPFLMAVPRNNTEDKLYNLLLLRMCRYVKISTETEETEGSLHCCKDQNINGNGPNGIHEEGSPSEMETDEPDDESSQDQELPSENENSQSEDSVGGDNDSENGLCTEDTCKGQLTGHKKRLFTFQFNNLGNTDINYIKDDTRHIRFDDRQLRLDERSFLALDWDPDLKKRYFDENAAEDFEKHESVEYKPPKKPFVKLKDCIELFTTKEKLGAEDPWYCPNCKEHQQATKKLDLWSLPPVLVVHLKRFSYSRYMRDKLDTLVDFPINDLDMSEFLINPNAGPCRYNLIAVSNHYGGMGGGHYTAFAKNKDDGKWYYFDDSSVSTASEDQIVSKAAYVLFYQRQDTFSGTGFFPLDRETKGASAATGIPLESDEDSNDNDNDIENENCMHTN
In short: as §1

[10] = molecular target: USP16 (UniProt Q9Y5T5)
USP16, sequence (Q9Y5T5 whole entry, looked up): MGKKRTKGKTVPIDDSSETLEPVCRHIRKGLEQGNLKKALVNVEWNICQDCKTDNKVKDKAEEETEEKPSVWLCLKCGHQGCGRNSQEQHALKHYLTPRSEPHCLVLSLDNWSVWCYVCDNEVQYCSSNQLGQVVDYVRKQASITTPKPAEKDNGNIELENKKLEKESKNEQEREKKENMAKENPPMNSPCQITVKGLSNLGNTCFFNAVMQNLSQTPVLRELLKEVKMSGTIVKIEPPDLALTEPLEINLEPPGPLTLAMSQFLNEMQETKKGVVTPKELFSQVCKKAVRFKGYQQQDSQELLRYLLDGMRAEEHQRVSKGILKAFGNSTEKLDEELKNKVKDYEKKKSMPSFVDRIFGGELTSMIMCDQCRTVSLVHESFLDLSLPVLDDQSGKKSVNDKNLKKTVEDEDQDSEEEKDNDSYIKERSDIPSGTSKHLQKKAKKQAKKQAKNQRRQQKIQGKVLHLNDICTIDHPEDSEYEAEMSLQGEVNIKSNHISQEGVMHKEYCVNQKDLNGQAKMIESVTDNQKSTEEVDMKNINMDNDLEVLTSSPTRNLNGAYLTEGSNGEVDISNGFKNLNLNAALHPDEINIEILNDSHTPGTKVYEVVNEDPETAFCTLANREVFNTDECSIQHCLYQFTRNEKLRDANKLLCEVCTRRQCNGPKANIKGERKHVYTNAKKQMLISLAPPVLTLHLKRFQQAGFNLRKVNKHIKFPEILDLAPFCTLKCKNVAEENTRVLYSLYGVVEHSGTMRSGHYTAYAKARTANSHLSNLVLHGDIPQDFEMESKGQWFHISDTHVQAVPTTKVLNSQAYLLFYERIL
In short: as §1

Measured: log2 ratio of Biotin-Ahx-Ub-VS probe labelling

Cl.Cn1ncc2c1CC(NC(=O)CCl)CC2 (stereo not given)
active: [5] -1.84
inactive: [1] 0.0134 | [2] -0.999 | [3] 0.142 | [4] -0.2 | [6] 0.377 | [7] -0.0217 | [8] -0.106 | [9] -0.0211 | [10] -0.62
